# ERK AVP inh: qHTS Assay for Inhibitors of the ERK Signaling Pathway using a Homogeneous Screening Assay; HEK293-V1b, vasopressin-stimulated pERK AlphaScreen; Potency, µM (titrated, usually from 57.5 µM), for the others: top-dose activity, negative = inhibition, most hits filed as inhibitors; 72,000 compounds, 0.99% hits; also: potency is read from the fitted curve at half-maximal effect; % is scaled to controls: 0 for no effect and ±100 for the full control effect; nearly all actives have a fitted effect of over 55% in size
#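 Phosphorylated ERK1/2 detected via AlphaScreen bead proximity in lysates of V1b-expressing HEK293 cells given 25 nM vasopressin for 5 min after 30 min compound exposure (37 °C). AC50 from Hill equation; basal DMSO 0%, vasopressin 100%.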
# 15-hLO inh: qHTS Assay for Inhibitors of 15-hLO (15-human lipoxygenase); purified 15hLO-1, xylenol orange hydroperoxide absorbance; 74,000 compounds, 1.4% hits; AID 887, 2007; Potency, µM (titrated, usually from 57.1 µM), without a hit: at the highest dose activity change, negative = inhibition, hits mostly inhibitors; Polyunsaturated fatty acid lipoxygenase ALOX15 (Homo sapiens), P16050; also: potency is read from the fitted curve at half-maximal effect; % is scaled to controls: 0 for no effect and ±100 for the full control effect; nearly all actives have a fitted effect of over 55% in size
#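 Quantitative HTS in 25 mM Hepes pH 7.5 containing 0.01% Triton X-100: human 15hLO-1 at 40 nM, arachidonic acid at 50 uM, 6 min turnover. Product quantified via ferrous oxidation/xylenol orange, 573:405 nm absorbance ratio.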
# Tau filament bind: qHTS Assay for Tau Filament Binding; AID 596, 2007; recombinant tau filaments, thioflavin S fluorescence, 15 h; filaments grown with octadecylsulfate alongside compound; 71,000 compounds, 2% hits; Potency, µM (series often up to 57.1 µM), for inactives: at the highest dose activity change, negative = inhibition; Microtubule-associated protein tau (Homo sapiens), P10636;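 also: potency is read from the fitted curve at half-maximal effect; % is scaled to controls: 0 for no effect and ±100 for the full control effect; actives lower thioflavin S fluorescence by blocking filaments or displacing dye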
# Target sequence (P10636 whole entry, looked up): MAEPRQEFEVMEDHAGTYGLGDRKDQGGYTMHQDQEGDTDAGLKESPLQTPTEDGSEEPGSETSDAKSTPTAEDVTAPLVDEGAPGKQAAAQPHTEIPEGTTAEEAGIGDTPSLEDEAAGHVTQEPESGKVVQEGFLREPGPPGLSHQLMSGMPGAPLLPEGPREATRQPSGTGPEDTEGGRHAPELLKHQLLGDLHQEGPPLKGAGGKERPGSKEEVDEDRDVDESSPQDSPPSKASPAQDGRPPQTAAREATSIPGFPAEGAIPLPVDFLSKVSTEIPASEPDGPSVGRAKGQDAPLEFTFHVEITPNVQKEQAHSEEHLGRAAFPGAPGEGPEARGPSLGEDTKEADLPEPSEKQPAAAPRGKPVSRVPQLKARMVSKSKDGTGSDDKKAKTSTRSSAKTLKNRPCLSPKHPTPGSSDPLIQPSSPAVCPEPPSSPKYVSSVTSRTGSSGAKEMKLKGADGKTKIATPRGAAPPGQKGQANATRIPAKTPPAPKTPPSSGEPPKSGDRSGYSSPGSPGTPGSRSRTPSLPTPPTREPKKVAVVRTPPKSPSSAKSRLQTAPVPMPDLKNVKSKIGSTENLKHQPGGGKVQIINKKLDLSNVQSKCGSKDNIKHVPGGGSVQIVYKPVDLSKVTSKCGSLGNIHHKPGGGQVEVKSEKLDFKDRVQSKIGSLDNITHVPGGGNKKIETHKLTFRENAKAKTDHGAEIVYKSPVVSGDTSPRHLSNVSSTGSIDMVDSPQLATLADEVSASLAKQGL
#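 ThS-based fibril read: tau 1 uM final, inducer ODS 30 uM final, 37 C for 15 h, ex 450/em 510 nm.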
# Luciferase inh: qHTS Assay for Inhibitors of Firefly Luciferase; Luciferin 4-monooxygenase (Photinus pyralis), P08659; purified firefly luciferase, luminescence, 8 min; Potency, µM (highest dose often 57.1 µM), for the others: top-dose activity change, negative = inhibition, usual class: inhibitors; 72,000 compounds, 2.2% hits; AID 411, 2009; also: potency is read from the fitted curve at half-maximal effect; % is scaled to controls: 0 for no effect and ±100 for the full control effect; nearly all actives have a fitted effect of over 40% in size
#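 Inhibition of light generation by firefly luciferase from ATP and luciferin was profiled with concentration-response curves per sample, ATP held at 10 uM within the enzyme's linear range. Plates were read by luminescence after an 8-minute ambient incubation.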
# PK Bst: Pyruvate Kinase; purified pyruvate kinase, luminescence ATP production; ribose 5-phosphate activator present at AC10; Potency, µM; 51,000 compounds, 1.2% hits; AID 361, 2006; in the data active = potency below about 11 µM; inconclusive = mostly about 12 µM to 25 µM;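 the screen sought inhibitors and activators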;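 also: potency is read from the fitted curve at half-maximal effect; scaled between full activation by ribose 5 phosphate and full inhibition by luteolin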
# DNA Pol III inh: qHTS Assay for Inhibitors of DNA Polymerase III Holoenzyme System; reconstituted DNA polymerase III holoenzyme replication, biochemical; Potency, µM (highest dose often 57.1 µM), for inactives: at the highest dose activity change, negative = inhibition; 71,000 compounds, 0.25% hits; also: potency is read from the fitted curve at half-maximal effect; % is scaled to controls: 0 for no effect and ±100 for the full control effect
#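 Reconstituted *E. coli* holoenzyme (0.35 nM Pol III, 1 nM beta, 154 nM SSB, 2 nM primase) was preincubated with compound for 15 min at RT. Synthesis on 1.4 nM ssM13Gori ran 35 min, then was stopped with PicoGreen/EDTA and read as dsDNA fluorescence.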
# tau ThS displ: Tau ThS binding assay | AID 911, 2007 | Potency, µM | shares compounds with Tau filament bind | recombinant tau filaments, Thioflavin S fluorescence displacement | 60 compounds, 40% hits; calls by dose curve
# aSyn ThS displ: Alpha-synuclein ThS binding assay. recombinant alpha-synuclein fibrils, ThS fluorescence displacement. shares compounds with Tau filament bind. 60 compounds, 40% hits. Potency, µM; calls by dose curve
# Abeta ThS bind: Beta amyloid ThS binding assay | shares compounds with Tau filament bind | Abeta1-42 fibrillization, thioflavin S fluorescence, overnight 37 C | Potency, µM | 60 compounds, 50% hits; calls by dose curve
# * hit, by the source's call; i = inactive; ? = inconclusive; . = no result given; [ ] = another dose, or the depositor's remark. Shown are actives, neighbours in structure and some others; about 6% of the full set was active somewhere. Unless noted, calls follow the shape of the dose curve; as a rule, active = well fitted curve in the direction sought with a large enough effect; inconclusive = small, poorly fitted or top-dose-only effect, or another doubt; inactive = no such curve, though single readings can be large; an effect the other way counts as inactive or inconclusive.
SMILES,ERK AVP inh,15-hLO inh,Tau filament bind,Luciferase inh,PK Bst,DNA Pol III inh,tau ThS displ,aSyn ThS displ,Abeta ThS bind
CCOC(=O)N1CCc2c(sc3c2C(=O)NC(c2ccc(-c4ccc(Cl)cc4)o2)N3)C1 (configuration not stated),-2%,-2%,0.63µM*,-2%,>57,6%,i,i,i
CCOC(=O)c1c2c(n3ccccc13)C(=O)c1ccccc1C2=O,?,1%[11.4 µM],-25%[11.4 µM],2%[11.4 µM],.,-13%[11.4 µM],.,.,.
CC(C)[C@H]1C(=O)C(C(N)=O)=C(O)[C@]2(O)C(=O)C3=C(O)c4c(O)ccc(N(C)C)c4C[C@H]3C[C@@H]12,-8%,16%,-14%,-7%,.,-7%,.,.,.
CC(=O)OCCNc1cc(N2CCN(C)CC2)c2noc3c2c1C(=O)c1ccccc1-3,16µM*,-12%,3.2µM*,-19%,.,5%,3µM*,2.7µM*,1.3µM*
Oc1c(CN2CCOCC2)cc(COCc2ccccc2)c2cccnc12,2%,23%,-48%,-1%,>57,0%,i,?,i
CN1c2cccc3cccc(c23)N(C)C1(C)C,5%,-12%,-81%,1%,.,-1%,i,?,?
CC(=O)Cc1nsc(NC(=O)c2ccccc2)n1,-3%,8%,-7%,-5%,>57,-2%,.,.,.
Nc1ccc(Nc2ccccc2N)cc1,-4%,?,-120%,-15%,.,-8%,2.8µM*,2.3µM*,2µM*
Cc1cc(NC(=O)c2cc3nc(C4CC4)cc(C(F)(F)F)n3n2)no1,-2%,-5%,-7%,1%,>57,-5%,?,i,?
Cc1cc(C(=O)Nc2ccc(N3CCOCC3)cc2)c2ccccc2n1,-14%,2%,7.9µM*,2%,>57,2%,i,i,i
O=C(COC(=O)c1cccs1)NCc1ccc2c(c1)OCO2,4%,-5%,-24%,-3%,>57,-4%,.,.,.
CN(C)c1ccc(NC(=S)c2ccccn2)cc1,16µM*,3%,5µM*,0.79µM*,.,-1%,7.1µM*,8.9µM*,6.2µM*
N#CC(C(=O)NCCc1ccccc1)c1nc2ccccc2nc1N1CCCCC1 (configuration not stated),13%,-8%,-5%,0%,>57,-4%,?,?,?
CCCCOc1ccc(C(=O)Nc2ccc(N3CCN(C)CC3)cc2)cc1,-6%,7%,1µM*,0%,>57,1%,?,i,i
CCN(CC)c1ccc2c(C)c(-c3ccc(N)cc3)c(=O)oc2c1,.,.,.,?,i,.,.,.,.
CCOc1cc2[nH]c(=O)n(CCCCC(=O)NC3CCCCC3)c(=O)c2cc1OCC,49%,7%,-39%,1%,>57,4%,i,i,i
O=C1OC(c2ccc(O)c(-c3ccccc3)c2)(c2ccc(O)c(-c3ccccc3)c2)c2c(Cl)c(Cl)c(Cl)c(Cl)c21,-3%[11.5 µM],10%[11.4 µM],2%[11.4 µM],3%[11.4 µM],.,-12%[11.4 µM],.,.,.
CN(C)c1ccc(C(=C2C=CC(=[N+](C)C)C=C2)c2c(O)c(S(=O)(=O)O)cc3cc(S(=O)(=O)O)ccc23)cc1,?,10%[11.4 µM],6%[11.4 µM],3.2µM*,.,-3%[11.4 µM],?,i,i
Nc1nc(Cl)nc2c1ncn2[C@@H]1O[C@@H](COP(=O)(O)OP(=O)(O)OP(=O)(O)O)[C@@H](O)[C@H]1O,15%,9%,-10%,1%,.,1%,.,.,.

# High-throughput results (PubChem)
